# Measured values reported in PubChem BioAssay (Tox21).
# Unmarked numbers belong to inactive results. Calls of active or inactive are those of the source. Calls follow the shape of the dose curve; as a rule, active = well fitted curve in the direction sought with a large enough effect in the repeat runs; inconclusive = weak or mixed curves; inactive = flat fitted curve, though single readings scatter.
# Assay: qHTS assay to test for compound auto fluorescence at 460 nm (blue) in HepG2 cells (AID 720687)
# Settings: autofluorescence 405/460 nm, 1 h; series mostly up to 91.3 µM; fluorescence, % of fluorescent control: at the top concentration
# Excerpt: U.S. Tox21 Program National Center for Advancing Translational Sciences [NCATS] NIH Chemical Genomics Center [NCGC] U.S. Environmental Protection Agency [EPA] National Institutes of Environmental Health Sciences [NIEHS] National Toxicology Program [NTP] U.S. Food and Drug Administration [FDA] Tox21 Assay Overview: Compound auto fluorescence often interferes with screening of the compound library against various biological targets and signaling pathways. Some of these compounds may have fluorophoric properties. Such properties may interfere with the assay outputs resulting in false positives and/or negatives. To decrease such complications and ensure the compound activities are relevant in terms of biological response, the Tox21 10K compound library was screened for auto fluorescence. From the fluorophores used as reporter signals in our screening assays, the auto fluorescence equivalencies of compounds against three fluorophores have been evaluated: Triamterene, Fluorescein and Rose Bengal sodium for blue, green and red fluorescence, respectively. The fluorescence intensities were measured using Excitation/Emission wavelengths at 405/460nm, 485/535nm and 540/590nm for blue, green and red labels, respectively. This assay includes the blue fluorescence data.
# Tox21 Assay Protocol Summary: 2,000 HepG2 cells in 5 uL of culture medium (MEM containing 10% FBS) per well were dispensed into black wall/clear bottom 1536-well plates using a Multidrop Combi Dispenser (ThermoFisher Scientific, Waltham, MA). The assay plates were incubated overnight at 37 C to allow cell attachment to the well bottom, followed by the transfer of 23 nL compound or DMSO vehicle by a pintool work station (Kalypsys , San Diego, CA). After the assay plates were incubated for 1 hr at 37 C and 5% CO2, fluorescence intensities in the assay plates were measured by an Envision (PerkinElmer, Shelton, CT) plate reader using three labels for measuring blue, green and red fluorescence at […] 460, 535 and 590 nm respectively.
# % is scaled to controls: 0 for no effect and ±100 for the full control effect.
SMILES,"fluorescence, % of fluorescent control",outcome
CCCCCCCC#N,0.0131%,
CCN(CC)CCOC(=O)C(c1ccccc1)C1CCCCC1 (stereo not given),0.0114% [at 46 µM],
CCOC(=O)C1=C[C@]2(CC)CCCN3CCc4c(n1c1ccccc41)[C@@H]32,,inactive
CC(C)C[C@H]1C(=O)N2CCC[C@H]2[C@]2(O)O[C@](NC(=O)[C@@H]3C=C4c5cccc6[nH]c(Br)c(c56)C[C@H]4N(C)C3)(C(C)C)C(=O)N12,,inactive
O=C(O)C1(C(=O)Nc2ccc(Cl)cc2Cl)CC1,0.0283%,
CCN(CC)c1ccc2c(-c3ccccc3C(=O)O)c3ccc(=[N+](CC)CC)cc-3oc2c1,0.947%,
CCCCc1ncc(/C=C(\Cc2cccs2)C(=O)O)n1Cc1ccc(C(=O)O)cc1,-0.0526% [at 46 µM],
COc1cc2nc(N3CCN(C(=O)C4COc5ccccc5O4)CC3)nc(N)c2cc1OC (stereo not given),-0.0603% [at 46 µM],
O=C(O)c1ccco1,0.0822%,
CCCCC1=NC2(CCCC2)C(=O)N1Cc1ccc(-c2ccccc2-c2nn[nH]n2)cc1,-0.0044% [at 46 µM],
C[N+]1(CC2COC(c3ccccc3)(C3CCCCC3)O2)CCCCC1 (stereo not given),-0.0265% [at 46 µM],
Nc1cc(C(=O)O)c(O)c(S(=O)(=O)O)c1,5.49%,
Nc1cccc([N+](=O)[O-])c1,-0.0078%,
CC(C)(O)c1ccc(CNC(=O)c2cccnc2Oc2ccc(F)cc2)cc1,0.244%,
C=C(C)C(=O)OCCOCC,0.195%,
COc1cc2nc(N(C)CCCNC(=O)C3CCCO3)nc(N)c2cc1OC (stereo not given),0.136% [at 18.6 µM],
O=S(c1cc(Cl)cc(Cl)c1O)c1cc(Cl)cc(Cl)c1O,-0.0883% [at 46 µM],
CC1OC(=O)C(C)OC1=O (stereo not given),0.226%,
CC1=CCCC(C)(C)C12CCC(C)O2 (stereo not given),-0.265%,
O=C(O)c1ccc(-n2nc(-c3ccccc3O)nc2-c2ccccc2O)cc1,0.0928% [at 46 µM],

SMILES,"fluorescence, % of fluorescent control",outcome
c1ccc(C(O[C@H]2CCCN(CCc3ccc4c(c3)OCO4)C2)c2ccccc2)cc1,-0.0725% [at 46 µM],
COc1ccc(C(=O)N2CCN(CC(=O)N3CCOCC3)CC2)cc1,0.854% [at 46 µM],
CN(C)C(=O)NC1(c2ccccc2)CCN(CC[C@@]2(c3ccc(F)c(F)c3)CN(C(=O)c3ccccc3)CCO2)CC1,-0.161%,
Clc1ccc2c(c1)CCc1cccnc1C2=C1CCNCC1,0.124% [at 46 µM],
O=C(OCCc1ccccc1)c1ccccc1,-0.107%,
CC(C)Nc1ccc(NC(C)C)c2c1C(=O)c1ccccc1C2=O,-0.0345% [at 46 µM],
C/C=C/C=C/CO,0.0319%,
OC(CN1CCC(Cc2ccc(F)cc2)CC1)c1ccc(Cl)cc1 (stereo not given),-0.0226% [at 46 µM],
CCOC(=O)Cc1cccc2ccccc12,-0.0598%,
CN1CCN(C(c2ccccc2)c2ccccc2)CC1,0.0094% [at 18.6 µM],
CCCCCCCCCCCCCCOS(=O)(=O)O,0.0373%,
CN1C[C@H]2c3ccccc3Oc3ccc(Cl)cc3[C@@H]2C1,0.0477% [at 46 µM],
Brc1c2ccccc2cc2ccccc12,1.62%,
CCCCCCCCCCCCCCCCOS(=O)(=O)O,0.301% [at 46 µM],
CN(C)CCN(Cc1ccccc1)c1ccccn1,-0.0599% [at 46 µM],
O=C(O)C(S)C(S)C(=O)O (stereo not given),0.0751% [at 46 µM],
C[N+](C)(C)CCOC(=O)CCC(=O)OCC[N+](C)(C)C,-0.0134% [at 46 µM],
NCc1ccccc1Sc1ccccc1CO,-0.0469% [at 46 µM],
Cc1oc(-c2ccccc2)nc1CCOc1cccc2c1ccn2CCC(=O)O,0.243%,
CCn1cc(C(=O)O)c(=O)c2cnc(N3CCNCC3)nc21,-0.128% [at 18.6 µM],
